Measured values reported in PubChem BioAssay AID492998 (Southern Research Specialized Biocontainment Screening …, 2010).
Screen size: about 2,300 compounds; about 550 (24%) were called active. A selection follows. Potency and affinity values are given separately. A number with no mark means an inactive call. No rule for the calls is given here.

Assay: Vero E6 cell cytotoxicity, dose response, cytotoxicity control for non-replicating M. tuberculosis project, secondary assay (AID 492998);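 also: 100% = vehicle-treated cells and 0% = background wells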
Conditions: series mostly up to 20 µM; viability: at the top concentration
With `O=C(COc1ccc2ccccc2c1)Nc1ccncc1` the “viability” value was 100%. With `O=C1C=CC(=O)N1N(c1ccccc1)c1ccccc1` the “viability” value was 111%. With `O=C(c1cccc2cccc(O)c12)N1CCCCC1` the “viability” value was 99.4%. With `Cn1c(SCc2c(F)cccc2Cl)nc2c(c1=O)SCC2` the “viability” value was 74.7%. For `Cc1cccc(NC(=O)CCSc2nnc(Cc3ccccc3)o2)c1`, the “viability” value was 102%. In the case of `O=C(COC(=O)CCC(=O)c1ccc(F)cc1)Nc1ccc(F)cc1F`, the “viability” value is reported as 101%. In the case of `CC(/C=C/c1ccco1)=N/NC(=O)c1ccc(C)nc1`, the “viability” value is reported as 106%. For `COc1ccc(OCC(=O)N/N=C2\CCc3ccccc32)cc1`, the “viability” value was 102%. For `CCOc1ccccc1NC(=O)COn1nnc2ccc(Cl)cc21`, the “viability” value was 99.8%. For `COc1ccc(CN=C(C#N)C2=C(O)c3ccccc3C2=O)cc1`, the “viability” value was 91.6%. With `COc1cccc(NC(=O)c2cnc(SC)nc2)c1` the “viability” value was 108%. For `COc1cccc(NC(=O)c2ccc(C(=O)c3ccccc3)o2)c1`, the “viability” value was 95.3%. For `C(#CCN1CCOCC1)COCc1ccccc1`, the “viability” value was 110%. For `O=c1cc(C(F)(F)F)[nH]c2c(C(F)(F)F)cccc12`, the “viability” value was 96.8%. In the case of `O=C(Nc1ncc2c(n1)-c1ccccc1OC2)c1ccc(F)cc1`, the “viability” value is reported as 98.9%. In the case of `O=C(Nc1nnc(C2=COCCO2)o1)c1ccc(F)cc1`, the “viability” value is reported as 83.1%. For `CCOC(=O)CNCCC(=O)c1ccc(Br)cc1`, the “viability” value was 92.9%. For `COc1ccc(S(=O)(=O)NCc2ccc3c(c2)cc(C)n3C)cc1`, the “viability” value was 103%. For `NC(N)=Nc1nc(-c2ccccc2)c2ccccc2n1`, the “viability” value was 97%. In the case of `COC(=O)COc1ccc(-c2nn(C)c(=O)c3ccccc23)cc1`, the “viability” value is reported as 90.4%. With `COC(=O)[C@H](CC(C)C)NC(=O)NCCC1=CCCCC1` the “viability” value was 87.6%. For `O=C(NCc1cccs1)c1cc(-c2ccc(O)cc2)on1`, the “viability” value was 89.1%. In the case of `CC1CCN(CCOCCSc2ccc(Cl)cc2)CC1`, the “viability” value is reported as 88.8%. With `O=C(CCSc1ccccn1)c1ccccc1` the “viability” value was 87.2%. With `CCOc1ccc(-c2ccc(SCC)nn2)cc1` the “viability” value was 93.3%. For `Nc1c(C(=O)NC2CCCCC2)nsc1C(=O)OCC(=O)NC1CCCCC1`, the “viability” value was 97%. For `CCC(C)c1ccc(OCCn2ccnc2)cc1` (configuration not stated), the “viability” value was 83.8%. With `O=C(N/N=C/C(Br)=C/c1ccccc1)c1cnccn1` the “viability” value was 88.9%. In the case of `O=C(N/N=C/C(Br)=C/c1ccccc1)c1ccncc1`, the “viability” value is reported as 105%. With `O=C(Cc1ccccc1)Nc1ccc(C(=O)NCC2COc3ccccc3O2)cc1` (configuration not stated) the “viability” value was 94.7%. For `O=C(NCc1ccc(Cl)cc1)c1n[nH]c([N+](=O)[O-])c1Cl`, the “viability” value was 105%. In the case of `CCOc1ccc(NC(=O)COc2ccc3c(c2)OCO3)cc1`, the “viability” value is reported as 100%. In the case of `CC(C)(C)c1ccccc1OCCOCCN1CCCCCC1`, the “viability” value is reported as 75.2%. For `Cc1ccc(C(=O)NCCOc2cccc(C)c2)cc1`, the “viability” value was 101%. With `Cc1cccc(OCCCCc2c(C)n[nH]c2C)c1` the “viability” value was 86.5%. With `Cc1cc(OCc2cc(C(=O)N(C)CCc3cnn(C)c3)no2)cc(C)c1Cl` the “viability” value was 77.5%. For `COc1cccc(COC(=O)c2sc3nc4n(c(=O)c3c2C)CCC4)c1OC`, the “viability” value was 99.9%. In the case of `CCOc1ccc(OCCSc2ccc(S(=O)(=O)N3CCN(C)CC3)cn2)cc1`, the “viability” value is reported as 91.8%. With `O=C(CCN1CCOCC1)c1ccc(Br)cc1` the “viability” value was 82.3%. For `Cc1cc(C(=O)N/N=C/C=C/c2ccccc2)c(C)o1`, the “viability” value was 81%. In the case of `Nc1ccc2c(c1)oc1ccccc12`, the “viability” value is reported as 98.2%. For `CCCc1nnc(-c2ccc(OC)cc2)o1`, the “viability” value was 97%. For `Cc1ccc(SCCC(=O)OCC(=O)NCC2CCCCC2)cc1`, the “viability” value was 101%. For `NC(=O)CN1CCN(C2CC(=O)N(CCc3ccccc3)C2=O)CC1` (configuration not stated), the “viability” value was 107%. For `NNC(=O)COc1cccc(Oc2ccccc2)c1`, the “viability” value was 107%. For `CCOC(=O)COc1ccc2c3c(c(=O)oc2c1C)CCC3`, the “viability” value was 92.1%. With `O=Cc1coc2ccc3ccccc3c2c1=O` the “viability” value was 95.9%. In the case of `O=C(OCc1ccc([N+](=O)[O-])cc1)c1ccc2ccccc2n1`, the “viability” value is reported as 96.5%. In the case of `Cc1cc(C=C2C(=O)N(C)C(=S)N(C)C2=O)c(C)n1-c1cccnc1`, the “viability” value is reported as 113%. With `Cc1ccc2nc(C)c3c(c2c1)SCC3` the “viability” value was 103%. In the case of `CCOC(=O)Cc1csc(NC(=O)COc2ccc3c(c2)CCC3)n1`, the “viability” value is reported as 103%. With `CCCCCCn1c(=O)c(C(=O)Nc2nnc(C)s2)c(O)c2ccccc21` the “viability” value was 83.8%. In the case of `CCCCn1c(=O)c(C(=O)Nc2nnc(C(C)C)s2)c(O)c2ccccc21`, the “viability” value is reported as 91.5%. In the case of `O=C(NC(=S)N1CCN(C/C=C/c2ccccc2)CC1)c1ccco1`, the “viability” value is reported as 113%. In the case of `Brc1ccc(-c2ccc(CNCc3ccccn3)o2)cc1`, the “viability” value is reported as 91.8%. With `Cc1ccccc1OCCCCc1c(C)n[nH]c1C` the “viability” value was 81.3%. In the case of `O=C(COC(=O)CC12CC3CC(CC(C3)C1)C2)Nc1cccnc1Cl`, the “viability” value is reported as 83.2%. For `NC(=O)COc1ccc2cc(-c3ccc(F)cc3)c(=O)oc2c1`, the “viability” value was 86.5%. In the case of `O=C(CCN1CCOCC1)c1ccc(Cl)cc1`, the “viability” value is reported as 82.1%. For `Oc1ccc(F)c2cccnc12`, the “viability” value was 98%. In the case of `COc1ccc(C(=O)Oc2cccc3cccnc23)cc1S(=O)(=O)N1CCOCC1`, the “viability” value is reported as 91%. With `COc1ccc2cc(C(=O)C3CCCN(Cc4ccccn4)C3)ccc2c1` (configuration not stated) the “viability” value was 88.9%. With `O=C(COc1c(Br)cc(Br)c2cccnc12)N1CCCCC1` the “viability” value was 93.4%. With `COc1cc(NC(=O)N2CCOCC2)cc(OC)c1` the “viability” value was 106%. With `COc1ccc(/C=N/NC(=O)c2ccncc2)cc1CN1CCOCC1` the “viability” value was 106%. With `CCOC(=O)C1(CCc2ccccc2)CCN(Cc2ccccn2)CC1` the “viability” value was 96.7%. In the case of `Cc1ccc(NC(=O)CO/N=C/c2ccccc2C)c(C)c1`, the “viability” value is reported as 100%. For `COC(=O)CCSCc1cn2cc(Cl)ccc2n1`, the “viability” value was 109%. With `COc1ccc(-c2nc3ccc(C)cc3c(=O)o2)cc1OC` the “viability” value was 109%. With `CCOC(=O)Cn1c(-c2ccccc2)ccc(C#N)c1=O` the “viability” value was 97.8%. With `COc1ccc(OC(=O)C(C)N2C(=O)c3ccccc3C2=O)cc1` (configuration not stated) the “viability” value was 104%. For `O=C(Cc1ccc(Cl)cc1)OCC(=O)c1ccc[nH]1`, the “viability” value was 109%. For `O=C(COC(=O)CC1CCCC1)Nc1ccc(Cl)cn1`, the “viability” value was 108%. For `NC(=O)COC(=O)c1sc2ccccc2c1Cl`, the “viability” value was 90.3%. In the case of `CCOC(=O)c1c(C)n(C)c2ccc(OC(C)C(=O)OC)cc12` (configuration not stated), the “viability” value is reported as 98.4%. For `Cc1cc(C(=O)COc2cccc3cccnc23)c(C)n1C`, the “viability” value was 87.9%. In the case of `CCOC(=O)COc1ccc(C2CC(C)=NN2c2ccccc2)cc1` (configuration not stated), the “viability” value is reported as 102%. For `Cc1ccccc1Cn1cc(NC(=O)c2noc(C(C)C)c2[N+](=O)[O-])cn1`, the “viability” value was 112%. With `CCOC(=O)CCCNC(=O)COC(=O)c1cc(Br)c(Br)s1` the “viability” value was 107%. With `O=C(N/N=C\c1ccco1)c1cncc(Br)c1` the “viability” value was 97.2%. With `Cc1nnc(C)n1/N=C/c1cc(Br)cc(Br)c1O` the “viability” value was 105%. In the case of `COC(=O)C1=C(C(=O)OC)C(c2cc(Cl)ccc2O)c2sc(=O)[nH]c2S1` (configuration not stated), the “viability” value is reported as 92.5%. With `CSCCC(=O)N1CCCC(CNC(=O)c2ccc(-c3ccccc3)cc2)C1` (configuration not stated) the “viability” value was 97.5%. With `CCOc1ccc(-c2ccc(C=O)o2)c([N+](=O)[O-])c1` the “viability” value was 98.1%. With `O=[N+]([O-])c1ccc(Nc2ccccc2)c2nonc12` the “viability” value was 103%. For `O=[N+]([O-])c1cncc([N+](=O)[O-])c1Nc1ccccc1Cl`, the “viability” value was 88.5%. For `CCCCc1ccc(NS(=O)(=O)c2c(C)n(C)c(=O)n(C)c2=O)cc1`, the “viability” value was 89.4%. For `CCOc1ccc(OCC(=O)OCc2cc(=O)n3cc(Br)ccc3n2)cc1`, the “viability” value was 100%. For `O=C(N/N=C\C=C\c1ccco1)c1cncc(Br)c1`, the “viability” value was 97.4%. In the case of `O=C(N/N=C/c1cccs1)c1cncc(Br)c1`, the “viability” value is reported as 101%. For `COC(=O)C1CC(=O)N(c2ccc(OCc3ccccc3Cl)cc2)C1` (configuration not stated), the “viability” value was 106%. With `COc1cccc(OCC(=O)NNC(=O)C(=O)Nc2cccc(C)c2)c1` the “viability” value was 90.2%. With `CC(C)=CCN1CCN(CCC2=C(C)CCCC2(C)C)CC1CCO` (configuration not stated) the “viability” value was 88.3%. In the case of `CN1C(=O)CC(Sc2ccccc2C(=O)O)C1=O` (configuration not stated), the “viability” value is reported as 105%. With `Cc1ccc(N/N=C2\CS(=O)(=O)N(C)c3ccsc32)cc1` the “viability” value was 91.9%. In the case of `CCCOc1ccc(-c2nc(C#N)c(NCCCn3ccnc3)o2)cc1`, the “viability” value is reported as 77.3%. In the case of `COc1ccc(C(=O)OCn2nnc3ccccc3c2=O)cc1[N+](=O)[O-]`, the “viability” value is reported as 107%. For `CC(C)CN(Cc1c(O)ccc2ccccc12)CC(C)C`, the “viability” value was 98.1%. For `O=C(CNC(=O)c1ccco1)OCc1ccc(C(=O)Oc2ccccc2)cc1`, the “viability” value was 95.4%. For `Oc1ccc(Cl)cc1CNCc1ccc(F)cc1`, the “viability” value was 97.2%. With `O=[N+]([O-])c1ccc(CNc2cccc(Cl)c2)s1` the “viability” value was 96.4%. With `CCC(C)[C@H]1CN=C(N)N1CCc1cccc2ccccc12` (some centres not stated) the “viability” value was 104%. In the case of `COc1ccc(C(=O)OCn2nnc3ccccc3c2=O)cc1`, the “viability” value is reported as 93.6%. In the case of `CC(C)N=C1SC(CC(=O)Nc2ccccc2)C(=O)N1C(C)C` (configuration not stated), the “viability” value is reported as 94.4%. With `Cc1cccc(CC(=O)NCC2CCCCC2)c1` the “viability” value was 89.9%. With `CCCN1C(=O)SC(CC(=O)Nc2ccccc2)C1=O` (configuration not stated) the “viability” value was 99.3%. With `COC(=O)COc1ccc(S(=O)(=O)N2CCCCCC2)cc1` the “viability” value was 80.5%. With `O=C(NCC1CCN(c2ccc(S(=O)(=O)N3CCOCC3)cc2)CC1)c1ccc(Cl)cc1` the “viability” value was 88%. In the case of `N#Cc1ccc(-c2ccc(OCC(=O)Nc3cccnc3)cc2)cc1`, the “viability” value is reported as 72.8%. In the case of `O=C(CN1CCN(c2ccccc2O)CC1)Nc1ccc2c(c1)CCC2`, the “viability” value is reported as 107%. For `O=S(=O)(Nc1nccs1)c1ccc(NCc2cc(Br)cc(Br)c2O)cc1`, the “viability” value was 88.4%. In the case of `COc1ccc(C2=NOC(COC(=O)c3ccc4ccccc4n3)C2)cc1` (configuration not stated), the “viability” value is reported as 95.9%. With `COc1ccc(C(=O)COC(=O)CCC(=O)c2cccs2)cc1` the “viability” value was 105%. With `O=C(O)COc1ccc2occ(C(=O)c3ccccc3)c2c1` the “viability” value was 96.2%. With `O=C(COC(=O)c1ccc([N+](=O)[O-])s1)Nc1ccc(Cl)cn1` the “viability” value was 92.2%. With `O=C(OCC#CCSc1nnc(-c2ccncc2)o1)c1cccs1` the “viability” value was 103%. For `O=C(c1ccc(Cl)cc1)c1nnc(-c2ccncc2)o1`, the “viability” value was 92.7%. With `Cc1cc(C)c(OCC(=O)Nc2nnc(-c3ccco3)o2)c(C)c1` the “viability” value was 100%. In the case of `O=C(Nc1nnc(-c2ccco2)o1)c1ccc(Cl)s1`, the “viability” value is reported as 72.1%. For `CCOC(=O)c1c(C)[nH]c(C)c1C(=O)COC(=O)c1ccc([N+](=O)[O-])s1`, the “viability” value was 79.9%. In the case of `CCN1CCN(C(=O)CN(Cc2ccccc2)S(C)(=O)=O)CC1`, the “viability” value is reported as 103%. With `Clc1ccc(SCCOCCN2CCc3ccccc3C2)cc1` the “viability” value was 89.1%.
